{"source": "PubChem BioAssay AID504594", "about": "(Broad Institute, 2011)", "note": "The campaign covered roughly 2,000 compounds. Fewer than 10 were called active. A selection follows. Unmarked numbers belong to inactive results.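 How the source made its calls: active means growth inhibition of at least 75% in every replicate, which also brings the mean inhibition to 75% or more; inconclusive means mean inhibition 75% or more but some replicate under 75%; inactive means the rest.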"}
{"assay": "reduced viability of yeast carrying PfHsp90 – S. cerevisiae, BacTiter-Glo luminescence, antimalarial PfHsp90 inhibitor project, primary screen (AID 504594);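 further: 0% = DMSO neutral control wells and 100% = 20 µM radicicol control wells; higher value means stronger growth inhibition because the sign is flipped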", "settings": "S. cerevisiae expressing PfHsp90, BacTiter-Glo growth, 48 h; at 9.4 µM; stronger effect = higher value", "units": {"growth inhibition": "%"}}
{"compound": "Cc1c2c(nc3c(C)cccc13)OC(C)C2", "note": "(configuration not stated)", "growth inhibition": 8.19}
{"compound": "CC(C)CN1CCN(Cc2ccc3ncccc3c2)CC1CCO", "note": "(configuration not stated)", "growth inhibition": -15.2}
{"compound": "C/C(NC(=O)c1cccs1)=C1\\C(=O)C[C@@H]2[C@H]1C2(C)C", "growth inhibition": 1.59}
{"compound": "C[N+]1(C2CCC3CCCC2C3O)CCCCC1", "note": "(configuration not stated)", "growth inhibition": -8.1}
{"compound": "CC1(C)CC(CC(=O)O)(c2ccc(Cl)cc2)CCO1", "note": "(configuration not stated)", "growth inhibition": 4.78}
{"compound": "N/C(=N\\OC(=O)CCCOc1ccc(Cl)cc1Cl)c1ccncc1", "growth inhibition": -2.92}
{"compound": "COc1ccc(CC(=O)N2CC3(C)CC2CC(C)(C)C3)cc1OC", "note": "(configuration not stated)", "growth inhibition": 12.2}
{"compound": "Cc1ccc(CN2CCN(Cc3cn[nH]c3C3CCCCC3)CC2CCO)cc1", "note": "(configuration not stated)", "growth inhibition": -25.7}
{"compound": "O=C1Nc2ccc3sc4ccccc4c3c2C1=O", "growth inhibition": -1.28}
{"compound": "CC(=O)N1N=C(c2cccs2)CC1c1ccc(C)o1", "note": "(configuration not stated)", "growth inhibition": 15.9}
{"compound": "CC(=O)C1=C(O)C(=O)OC1c1ccc(C)cc1", "note": "(configuration not stated)", "growth inhibition": 14.7}
{"compound": "COc1ccccc1OCC(=O)O", "growth inhibition": -2.4}
{"compound": "Nc1cccc2c1nnn2C1OC(CO)C(O)C(O)C1O", "note": "(configuration not stated)", "growth inhibition": -0.754}
{"compound": "O=C(CC(NC(=O)OCc1ccccc1)C(=O)O)OCc1ccccc1", "note": "(configuration not stated)", "growth inhibition": 0.482}
{"compound": "O=C(NCCc1nc2ccccc2[nH]1)c1cccc(Br)c1", "growth inhibition": 2.71}
{"compound": "N/C(Cc1ccc(Cl)cc1Cl)=N\\OC(=O)c1ccc(Br)o1", "growth inhibition": 30.5}
{"compound": "COc1ccc(OC)c(-c2oc3ccccc3c(=O)c2O)c1", "growth inhibition": -8.17}
{"compound": "O=C(O)CCCCCN=C1CCc2ccccc2N1", "growth inhibition": 0.535}
{"compound": "Cc1nc2ccccc2n1CC(=O)NC1CCCC1", "growth inhibition": -8.15}
{"compound": "CC1(C)Cc2nc3sc4c(=O)n(CC(N)=O)cnc4c3cc2CO1", "growth inhibition": -2.88}
{"compound": "COc1ccc(/C=C2\\CC/C(=C\\c3ccc(OC)c(OC)c3)C2=O)cc1OC", "growth inhibition": -15.8}
{"compound": "C=C(C)[C@@H]1CC=C(CN2CCC(N3CCC(C(=O)N4CCCC4)CC3)CC2)CC1", "growth inhibition": -0.183}
{"compound": "COc1cc(C(=O)N/C(=C\\c2cn(C)c3ccccc23)C(=O)NCCCO)cc(OC)c1OC", "growth inhibition": 13.5}
{"compound": "Cc1[nH]c2ccccc2c1C(=O)C(=O)NCc1ccco1", "growth inhibition": 5.84}
{"compound": "CC(=O)NC(NC(=S)N1CCCCCC1)C(Cl)(Cl)Cl", "note": "(configuration not stated)", "growth inhibition": -2.52}
{"compound": "O=C(Oc1cccccc1=O)c1ccccc1", "growth inhibition": 11}
{"compound": "COc1ccc2c(c1OC)C(=O)N1C2SC[C@H]1C(=O)NC1CC(C)(C)NC(C)(C)C1", "note": "(some centres not stated)", "growth inhibition": 2.59}
